This is a sample that favours compounds with a hit; in the whole collection about 7.9% have one here.
HCV inhibitor: inhibitors of hepatitis C virus infection; Huh7.5.1 HCVcc-Cre infection, luciferase reporter, 44 h; Potency, µM (titrated, usually from 41.8 µM), without a hit: top-dose activity change, negative = inhibition, actives largely listed as inhibitors; 340,000 tested, 3.4% active; active means well fitted inhibition curve with a large enough effect; inconclusive means small, poorly fitted or top-dose-only effect, or another doubt; inactive means no such curve, though single readings can be large or run the other way; further: potency means the concentration at half of the fitted maximal effect
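HCVcc-Cre virus at an moi near 0.5 was added right after compound to cells cultured 4 h from seeding (1,000 cells/well). Luciferase activity was determined 44 h later, 15 min after substrate addition at RT.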
Marburg entry inh: inhibitors of Marburg virus binding or cell entry | 300,000 tested, 1.8% active | Potency, µM (top dose mostly 37.8 µM), for the others: at the highest dose activity change, negative = inhibition, actives largely listed as inhibitors | Marburg virus pseudotyped entry inhibition, cell reporter | AID 540276; calls by dose curve; tested in HEK293 cells; further: potency means the concentration at half of the fitted maximal effect
HCMV inh: inhibitors of human cytomegalovirus | activity change, negative = inhibition, % at 57.5 µM | 410,000 tested, 4.5% active | AID 1259415 | HFF cells, HCMV-luciferase reporter, 72 h; hits give low values; in the data active means activity change below about -60%; inconclusive means no clear call, values can overlap the other calls; inactive means above about -39%
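HFF cells seeded 16 h at 37C, treated with compounds, infected with luciferase-reporter HCMV at MOI 1 PFU/cell; luciferase read at 72 h post infection, normalized to buffer-only and Salinomycin controls.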
LASV entry inh: inhibitors of Lassa virus binding or cell entry; Lassa virus pseudotype entry inhibition, cell reporter; Potency, µM (top dose mostly 37.9 µM), for the others: top-dose activity change, negative = inhibition, hits mostly inhibitors; 300,000 tested, 1.2% active; calls by dose curve; tested in HEK293 cells; further: potency means the concentration at half of the fitted maximal effect; nearly all actives have a fitted effect of over 50% in size
FMDV antiviral: antivirals against foot and mouth disease virus; FMDV antiviral cell-based qHTS; 410,000 tested, 1.2% active; Potency, µM (series often up to 57.9 µM), for inactives: at the top dose activity change, negative = inhibition, most hits filed as inhibitors; calls by dose curve; tested in HEK293T cells; further: read-out not given here; potency means the concentration at half of the fitted maximal effect; nearly all actives have a fitted effect of over 45% in size
* = called active by the depositor; ? = inconclusive; . = no result shown; + = active, no number; ! = a repeat was not active; [ ] = another dose, or the depositor's remark. On the % scale 0 is the no-effect control and ±100 the full control effect.

SMILES	HCV inhibitor	Marburg entry inh	HCMV inh	LASV entry inh	FMDV antiviral
CCOc1ccccc1C(=O)N1CCN(c2cccc(Cl)c2)CC1	4%	?	-85*	?	-19%
Cn1ncc(S(=O)(=O)Cc2ccccc2)c(Br)c1=O	.	-18%	.	9.2µM*	.
COC(=O)C1=C(c2ccc(OCc3ccccc3)cc2)C[C@@H]2CC[C@H]1N2C(=O)NCc1ccccc1	10µM*	.	-17	.	?
Cc1cc(C)c(C(=O)NCCCN2CCOCC2)c(C)c1	9%	4%	23	-6%	-11%
C=C1C(=O)OC2CC1C(O)CC(C)=CCCC(C)=CC(O)CC2C (configuration not stated)	7.1µM*	4µM*	-34	?	7.9µM*
O=C(NCc1ccco1)N[C@H]1CC[C@@]23CCCN2C(=O)CCC[C@H]3C1Cc1ccccc1 (some centres not stated)	.	.	6	.	.
CCCN1CCC(=O)N([C@H](CSc2ccccc2)c2ccccc2)CC1	-17%	.	-102*	.	62%
O=C(CSc1nc2scc(-c3ccco3)c2c(=O)n1-c1ccccc1)N1CCOCC1	-5%	?	-35	4.1µM*	-21%
O=c1oc2c3c4c(cc2c2c1CCC2)OCCN4CCC3	?	2%	-68*	-5%	-22%
CCc1nn(-c2cc(Cl)ccc2OC)c2c1C(=O)CCC2	14µM*	?	-7	?	-9%
Cc1nn(-c2ccc(F)cc2)c(Cl)c1/C=C/C(=O)OCC(=O)Nc1c(F)c(F)c(F)c(F)c1F	?	0%[46.1 µM]	-71*	-7%	-17%
COc1ccc(NC(=O)C(CC(C)C)NC(=O)C2CCCCC2)c(OC)c1 (configuration not stated)	-6%	-9%[46.1 µM]	?	-9%[46.1 µM]	316µM*!
CN(C)CCNc1ncnc2c1sc1nc(N3CCOCC3)c3c(c12)CC(C)(C)SC3	10µM*	15µM*	?	?	?
CCN(CC)S(=O)(=O)c1cccc(NC(=O)c2ccc(-n3nc(C)cc3C)cc2)c1	2.5µM*	16µM*	-83*	?	20µM*
CN1/C(=C\C(=O)C(F)F)C(C)(C)c2ccccc21	16%	3%	10	-2%	?
Cc1cc(NC(=O)CSc2nc3c(sc4ccccc43)c(=O)n2CCCN2CCOCC2)n[nH]1	5.6µM*	-15%	.	?	33%
CCc1cc(C(=O)N(C)CC(=O)Nc2c(Cl)cccc2Cl)sc1C	-27%	?	-67*	8.9µM*	-19%
c1ccc(CNc2c3c(nc4ncnn24)CCCC3)nc1	5%	-7%	21	-16%	-12%
Cc1cc(S(=O)(=O)NCc2cccnc2)ccc1F	9%	4%[46.1 µM]	-9	?	17%
Cc1nn(-c2nnc(NC3CCCCC3)nn2)c(C)c1Br	-2%	3.5µM*	83	?	11%
COc1ccc(-n2ncc3c(NCCC4=CCCCC4)ncnc32)cc1	.	.	-2	5%[46.1 µM]	-5%
Oc1ccccc1CNc1cccc2cccnc12	-11%	?	-5	?	69%
COCCNC(=O)Cn1c(=O)n(CCCC(=O)NCc2ccc3c(c2)OCO3)c(=O)c2sccc21	-12%	?	-2	4.5µM*	5%
CCOc1ccc(-c2ccc(NS(=O)(=O)c3cc(C)c(C)cc3C)cc2)nn1	.	.	-77*	12%[46.1 µM]	39%
O=C(NCCc1ccc(F)cc1)C(=O)NCC(c1cccs1)S(=O)(=O)c1ccccc1 (configuration not stated)	.	.	0	?	?
SMILES	HCV inhibitor	Marburg entry inh	HCMV inh	LASV entry inh	FMDV antiviral
CCc1ccc(-c2nc(CSCC(=O)NC3CC3)c(C)o2)cc1	?	5µM*	-74*	?	-16%
O=C(Nc1cccc2ccccc12)c1csc([C@@H]2O[C@H](CO)[C@@H](O)[C@H]2O)n1	.	.	-8	.	-6%
Cc1ccc(-c2nnc(SCC(=O)N/N=C/c3ccccc3C(=O)O)n2-c2ccccc2)cc1	.	.	15	.	.
NC(=Nc1ccccc1)NN=Cc1c[nH]c2ccccc12	?	?	-85*	-20%	?
Cc1nc(SCC(=O)c2cc(C)n(C3CC3)c2C)c2ccccc2n1	.	.	?	.	10µM*
O=[N+]([O-])c1ccccc1-c1cc(-c2ccccc2Br)no1	.	.	71	.	.
Cc1cc(-c2ccc(C)c(S(=O)(=O)Nc3ccccc3C(F)(F)F)c2)on1	.	.	-13	24%[46.1 µM]	-5%
CCOc1ccc(CCNC(=O)CCc2nnc3ccc(N4CCCCC4)nn23)cc1OCC	-3%	.	-3	.	-15%
COc1ccc(C)cc1NC(=O)c1cc2c(=O)n3cccc(C)c3nc2s1	.	?	-6	1%[46.1 µM]	4%
CN(C)S(=O)(=O)c1cccc(NC(=O)CNc2cccc(S(=O)(=O)N3CCCCC3)c2)c1	.	.	-81*	.	-6%
Cc1ccc(NC2=Nc3ccccc3CC2)cc1	-14%	7.9µM*	29	?	-41%
Cn1c(=O)[nH]c2c(cnn2C)c1=O	1%	3%	-98*	2%	-11%
COc1ccccc1/C=N/Nc1nncc2ccccc12	8%	?	35	-16%	33%
CN(C)CCNc1nc2sc3c(c2c(=O)n1-c1ccccc1)CCCCC3	-56%	?	1	-6%	-9%
COc1cc(C(=O)c2ccc3c(c2)OCO3)cc(OC)c1OC	-11%	?	-83*	?	-6%
Cc1ccccc1-c1cccc(CN2CCc3nnc(C(C)NC(=O)c4cccnc4)n3CC2)c1 (configuration not stated)	.	.	.	.	-5%
Cc1cccc(C(=O)Nc2nnc(S(=O)(=O)N(C)c3ccccc3C)s2)c1	.	.	-6	?	-4%
Cc1cc(Cl)c(S(=O)(=O)NC(C(=O)O)C(C)C)cc1OCC(=O)NC1CCCCC1 (configuration not stated)	17%	-11%	17	0%	19%
COc1cccc(C(=O)Nc2ccc(Cl)c(-c3nc4ccccc4[nH]3)c2)c1	.	?	-89*	?	?
COc1ccc2ccccc2c1CN1CCC2(CCC(CNC(=O)c3ccccc3)O2)CC1 (configuration not stated)	.	.	.	.	-18%
CC1(C)Cc2c(sc3ncnc(NNC(=S)NCc4ccccc4)c23)CO1	?	?	-5	0.12µM*	-4%
Cc1cccc(N(Cc2cc3ccccc3[nH]c2=O)S(=O)(=O)c2ccccc2)c1	28%	20%	?	0%	?

High-throughput results (PubChem BioAssay)
